From PubChem BioAssay
Calls of active or inactive are those of the source. Unless noted, the rule behind the calls is not given here.

Key:
[1] = tested on: Wnt5a (protein binding on small-molecule microarray); test: small molecules binding Wnt5a protein – biophysical, small-molecule microarray, 635/667 nm fluorescence, primary screen (AID 1142); conditions: 635 nm fluorescence, higher = more signal;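 note: fluorescence read at 667 nm with signal to noise per printed feature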
[2] = ATP-based viability of Huh7 replicon cells – cell-based, CellTiter-Glo luminescence, basal, 48 h, cytotoxicity control for HCV replication inhibitor project, primary screen (AID 1143); conditions: higher = more signal, called active from +8 up or from −8 down;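 note: Huh7 hepatoma cells carrying a hepatitis C replication reporter with no stimulus; test concentration not given here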
[3] = Pseudomonas biofilm growth suppression – PAO1 strain, BacTiter-Glo luminescence, LB-PBS, primary screen (AID 1144); conditions: P. aeruginosa PAO1 biofilm, 12 h, higher = more signal
[4] = basal CRE-LacZ reporter activity in PC12 – cell-based, unstimulated, primary screen (AID 1145); conditions: no forskolin, luminescence, 4.5 h, higher = more signal, called active from +8 up or from −8 down
[5] = forskolin-driven CRE-LacZ activity in PC12 – cell-based, CRE-LacZ reporter, forskolin-stimulated, primary screen (AID 1146); conditions: luminescence, 4.5 h, higher = more signal, called active from +8 up or from −8 down;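 note: PC12 cells with 6xCRE LacZ reporter stimulated by forskolin 10 µM; beta-galactosidase reporter signal reflecting CREB driven transcription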
[6] = target: Streptavidin (Streptomyces avidinii) (UniProt P22629); test: compounds binding control protein streptavidin – biophysical, small-molecule microarray, 635/667 nm fluorescence, artefact control for SMM compound annotation, primary screen (AID 1147); conditions: higher = more signal;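 note: signal reflects streptavidin binding to arrayed compounds as a control protein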
Streptavidin (Streptomyces avidinii), sequence (P22629 whole entry, looked up): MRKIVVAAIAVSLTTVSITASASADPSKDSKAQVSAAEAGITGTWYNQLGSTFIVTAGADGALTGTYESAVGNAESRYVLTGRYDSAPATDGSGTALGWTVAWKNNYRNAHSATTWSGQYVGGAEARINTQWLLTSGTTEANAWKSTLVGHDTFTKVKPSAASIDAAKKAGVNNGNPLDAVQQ

[7] = probe aInhba binding on compound microarray – biochemical, small-molecule microarray, 635/667 nm fluorescence, primary screen (AID 1148); conditions: higher = more signal;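 note: score merges 667nm spot fluorescence with signal-to-noise for antibody binding to printed compounds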
Torsin-1A (Homo sapiens) [8] = target: Torsin-1A (Homo sapiens) (UniProt O14656); test: TOR1A wild-type binding on microarray – cell lysate, small-molecule microarray, lysate, 635/667 nm, primary screen (AID 1149); conditions: COS7 hTOR1A-WT lysate, 635 nm fluorescence, higher = more signal
Torsin-1A (Homo sapiens), sequence (O14656 whole entry, looked up): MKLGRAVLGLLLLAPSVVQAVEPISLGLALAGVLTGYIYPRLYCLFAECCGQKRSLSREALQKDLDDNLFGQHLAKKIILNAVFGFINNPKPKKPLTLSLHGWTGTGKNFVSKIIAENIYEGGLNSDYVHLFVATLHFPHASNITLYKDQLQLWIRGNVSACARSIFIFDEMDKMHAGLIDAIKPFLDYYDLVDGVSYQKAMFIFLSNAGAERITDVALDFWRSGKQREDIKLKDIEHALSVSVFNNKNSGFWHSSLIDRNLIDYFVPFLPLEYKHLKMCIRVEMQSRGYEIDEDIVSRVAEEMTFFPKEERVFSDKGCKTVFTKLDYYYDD

Torsin-1A (Homo sapiens) [9] = target: Torsin-1A (Homo sapiens) (UniProt O14656); test: torsin A mutant lysate binding on microarrays – cell lysate, small-molecule microarray, COS7 lysate, 635/667 nm fluorescence, primary screen (AID 1150); conditions: COS7 hTOR1A mutant lysate, 635 nm fluorescence, higher = more signal;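 note: score pools 667 nm emission and signal to noise measuring lysate protein binding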
[10] = tested on: Sonic hedgehog protein (Shh); test: Sonic hedgehog microarray binding compounds – biochemical, small-molecule microarray, 635/667 nm fluorescence, primary screen (AID 1151); conditions: 635 nm fluorescence, higher = more signal;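 note: Shh protein binding to compounds spotted on small-molecule microarray slides; score combines spot fluorescence intensity with signal-to-noise across triplicate slides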
[11] = optical density shifts of acrAB sulA E. coli – strain DRC41, OD650, 48 h, E. coli filamentation inducer project, primary screen (AID 1152); conditions: higher = more signal, called active from +8 up or from −8 down;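 note: E. coli MC1000 strain DRC41 lacking acrAB efflux pump and sulA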
[12] = probe aLefty1 binding on compound microarray – biochemical, small-molecule microarray, 635/667 nm fluorescence, primary screen (AID 1153); conditions: higher = more signal;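 note: score merges spot fluorescence with signal-to-noise ratio from the scanned slide images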
[13] = plasmodial surface anion channel blockers, osmotic lysis – cell-based, P. falciparum Indochina, OD700, 1 h, primary screen (AID 1154); conditions: P. falciparum Indochina infected RBC osmotic lysis, higher = more signal, called active from +8 up or from −8 down
[14] = plasmodial surface anion channel blockers, osmotic lysis – cell-based, P. falciparum Indochina, OD700, 2 h, primary screen (AID 1155);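 note: lysis reports solute entry through the parasite surface anion channel PSAC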; conditions: P. falciparum Indochina infected erythrocytes, higher = more signal, called active from +8 up or from −8 down
[15] = changes in parasitized red cell lysis, either direction – P. falciparum Indochina, OD700, 3 h, PSAC antagonist project, primary screen (AID 1156); conditions: P. falciparum-infected erythrocytes, osmotic lysis, higher = more signal, called active from +8 up or from −8 down
[16] = plasmodial surface anion channel blockers, osmotic lysis – cell-based, P. falciparum Indochina, OD700, 18 h, primary screen (AID 1157); conditions: P. falciparum Indochina infected erythrocytes, osmotic lysis OD700, 18 h; higher = more signal, called active from +8 up or from −8 down
[17] = S6 kinase pathway phospho-S6 level changes – cell-based, A549, cytoblot, luminescence, serum-stimulated, primary screen (AID 1158); conditions: 5 h, higher = more signal;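 note: serum-stimulated A549 lung adenocarcinoma cells; signal is phosphorylated S6 detected by cytoblot immunostaining with HRP secondary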
[18] = target: NADPH oxidase 2 (Homo sapiens) (UniProt P04839); test: compounds shifting NOX2 Amplex Red fluorescence – cell-based, HEK293-NOX2, PMA-stimulated, NOX inhibitor project, primary screen (AID 1159); conditions: 45 min, higher = more signal, called active from +8 up or from −8 down; note: test concentration not given here
NADPH oxidase 2 (Homo sapiens), sequence (P04839 whole entry, looked up): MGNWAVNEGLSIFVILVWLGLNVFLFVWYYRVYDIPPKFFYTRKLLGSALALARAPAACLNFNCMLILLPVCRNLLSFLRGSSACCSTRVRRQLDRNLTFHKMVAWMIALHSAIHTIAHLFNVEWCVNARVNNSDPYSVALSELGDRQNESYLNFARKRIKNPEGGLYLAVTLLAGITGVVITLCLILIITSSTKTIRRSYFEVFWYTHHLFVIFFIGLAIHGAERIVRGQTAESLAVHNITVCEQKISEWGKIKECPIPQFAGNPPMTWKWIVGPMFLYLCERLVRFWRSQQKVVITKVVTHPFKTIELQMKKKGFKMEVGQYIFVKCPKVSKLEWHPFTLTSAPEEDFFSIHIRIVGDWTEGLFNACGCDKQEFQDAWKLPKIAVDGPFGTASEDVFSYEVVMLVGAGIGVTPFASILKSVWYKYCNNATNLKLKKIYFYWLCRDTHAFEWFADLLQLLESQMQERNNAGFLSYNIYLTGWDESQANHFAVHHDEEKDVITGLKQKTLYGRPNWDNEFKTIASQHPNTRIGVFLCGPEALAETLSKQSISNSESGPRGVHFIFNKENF

[19] = target: NADPH oxidase 4 (Homo sapiens) (UniProt Q9NPH5); test: compounds shifting NOX4 Amplex Red fluorescence – cell-based, HEK293-NOX4, tetracycline-induced, NOX inhibitor project, primary screen (AID 1160); conditions: HEK293-NOX4, Amplex Red H2O2 fluorescence, 45 min; higher = more signal, called active from +8 up or from −8 down
NADPH oxidase 4 (Homo sapiens), sequence (Q9NPH5 whole entry, looked up): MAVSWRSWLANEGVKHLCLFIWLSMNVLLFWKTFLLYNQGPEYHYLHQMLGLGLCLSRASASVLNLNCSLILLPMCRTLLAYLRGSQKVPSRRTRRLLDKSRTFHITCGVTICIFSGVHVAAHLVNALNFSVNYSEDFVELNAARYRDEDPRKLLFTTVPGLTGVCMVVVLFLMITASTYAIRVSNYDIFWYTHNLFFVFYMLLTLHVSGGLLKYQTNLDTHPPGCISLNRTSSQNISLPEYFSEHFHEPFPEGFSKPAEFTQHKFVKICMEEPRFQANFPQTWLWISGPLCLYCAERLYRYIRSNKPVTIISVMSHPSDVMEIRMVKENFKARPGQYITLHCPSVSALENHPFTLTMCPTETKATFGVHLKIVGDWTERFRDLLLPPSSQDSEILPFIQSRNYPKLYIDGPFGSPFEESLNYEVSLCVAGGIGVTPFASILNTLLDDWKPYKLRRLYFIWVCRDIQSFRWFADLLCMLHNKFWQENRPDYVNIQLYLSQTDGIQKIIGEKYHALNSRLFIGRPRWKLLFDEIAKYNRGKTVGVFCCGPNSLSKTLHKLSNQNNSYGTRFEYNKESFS

[20] = target: NADPH oxidase 5 (Homo sapiens) (UniProt Q96PH1); test: compounds shifting NOX5 Amplex Red fluorescence – cell-based, HEK293-NOX5, NOX inhibitor project, primary screen (AID 1161); conditions: HEK293-NOX5, ionomycin, 45 min, higher = more signal
NADPH oxidase 5 (Homo sapiens), sequence (Q96PH1 whole entry, looked up): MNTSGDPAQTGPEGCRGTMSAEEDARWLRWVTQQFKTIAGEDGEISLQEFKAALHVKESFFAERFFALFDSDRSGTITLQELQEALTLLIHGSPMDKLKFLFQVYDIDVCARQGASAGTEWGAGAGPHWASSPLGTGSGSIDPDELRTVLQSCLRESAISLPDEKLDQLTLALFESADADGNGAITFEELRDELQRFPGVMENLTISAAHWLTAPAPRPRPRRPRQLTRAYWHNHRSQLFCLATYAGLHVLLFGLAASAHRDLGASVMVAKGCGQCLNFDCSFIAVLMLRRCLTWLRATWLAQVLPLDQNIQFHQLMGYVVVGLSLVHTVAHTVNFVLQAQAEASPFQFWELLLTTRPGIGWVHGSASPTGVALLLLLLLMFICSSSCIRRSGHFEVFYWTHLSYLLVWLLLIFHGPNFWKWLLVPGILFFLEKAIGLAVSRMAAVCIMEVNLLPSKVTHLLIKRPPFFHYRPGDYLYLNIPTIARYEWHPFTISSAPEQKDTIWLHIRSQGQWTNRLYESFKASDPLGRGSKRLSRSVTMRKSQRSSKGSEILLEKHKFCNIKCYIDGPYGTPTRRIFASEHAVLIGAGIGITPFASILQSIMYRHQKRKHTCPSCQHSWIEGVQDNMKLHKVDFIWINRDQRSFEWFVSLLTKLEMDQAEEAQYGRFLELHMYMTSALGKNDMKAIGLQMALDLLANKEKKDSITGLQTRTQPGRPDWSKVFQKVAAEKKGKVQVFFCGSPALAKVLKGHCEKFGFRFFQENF

Structure (SMILES)	composite z-score [1]	z-score [2]	z-score [3]	z-score [4]	z-score [5]	composite z-score [6]	composite z-score [7]	composite z-score (Torsin-1A (Homo sapiens) [8])	composite z-score (Torsin-1A (Homo sapiens) [9])	composite z-score [10]	z-score [11]	composite z-score [12]	z-score [13]	z-score [14]	z-score [15]	z-score [16]	z-score [17]	z-score [18]	z-score [19]	z-score [20]
COc1ccc([Si](C)(C)[C@H]2[C@H](CC(=O)N3Cc4ccccc4C[C@H]3CO)O[C@@]3(C(=O)N(C)c4c(Br)cc(C)cc43)[C@@H]2C)cc1	0.144	-7.74 (inactive)	-0.324 (inactive)	7.68 (inactive)	-1.29 (inactive)	0.298	-0.0087	0.573	0.435	2.11	-1.05 (inactive)	0.297	9.31 (active)	2.16 (inactive)	1.31 (inactive)	1.68 (inactive)	0.0914	0.0544 (inactive)	0.794 (inactive)	0.136
O=C1C2C=CC(C(O)c3c(F)cccc3Cl)N(Nc3ccc([N+](=O)[O-])cc3)C2C(=O)N1c1ccccc1 (stereo not given)	0.469	-1.39 (inactive)	-1.44 (inactive)	-0.0787 (inactive)	0.329 (inactive)	1.26	0.142	0.414	1.03	1.01	-0.262 (inactive)	0.218	30 (active)	21 (active)	2.34 (inactive)	1.76 (inactive)	-0.24	-1.5 (inactive)	-2.29 (inactive)	-1.9
COc1ccc(C(=O)Nc2cccc(CN3C(=O)[C@]4(O[C@H](CC(=O)N5Cc6ccccc6C[C@H]5CO)[C@@H]([Si](C)(C)c5ccc(OC)cc5)[C@@H]4C)c4ccccc43)c2)cc1	0.711	-3.89 (inactive)	0.269 (inactive)	-1.07 (inactive)	-0.442 (inactive)	-0.266	0.114	0.671	0.701	2.19	1.66 (inactive)	0.423	4.02 (inactive)	1.49 (inactive)	0.887 (inactive)	1.04 (inactive)	0.568	0.0795 (inactive)	0.701 (inactive)	2.01
COc1ccc([Si](C)(C)[C@H]2[C@H](CC(=O)N3Cc4ccccc4C[C@H]3CO)O[C@@]3(C(=O)N(C)c4ccccc43)[C@@H]2C)cc1	0.26	-7.33 (inactive)	0.458 (inactive)	5.61 (inactive)	-1.92 (inactive)	0.783	0.0342	1.28	1.91	2.07	-0.614 (inactive)	0.384	13.2 (active)	1.16 (inactive)	2.37 (inactive)	-0.925 (inactive)	0.867	-3.27 (inactive)	-1.45 (inactive)	-1.91
CCOC(=O)C1=CCC(c2cc3ccccc3[nH]2)N(CCN2CC(C(=O)OCC)=CCC2c2cc3ccccc3[nH]2)C1 (stereo not given)	0.125	-1.74 (inactive)	-1.85 (inactive)	-0.275 (inactive)	-0.684 (inactive)	0.428	0.162	0.0418	0.104	0.54	-0.889 (inactive)	0.379	4.01 (inactive)	1.41 (inactive)	2.42 (inactive)	1.03 (inactive)	1.56	-0.756 (inactive)	-0.315 (inactive)	-0.307
COc1ccc([Si](C)(C)[C@H]2[C@H](CC(=O)N3CCC[C@H]3CO)O[C@@]3(C(=O)N(Cc4ccc(N5CCCCC5=O)cc4)c4ccccc43)[C@@H]2C)cc1	0.567	-3.13 (inactive)	-0.53 (inactive)	-0.258 (inactive)	0.44 (inactive)	-0.0147	0.426	0.13	0.608	2.17	1.5 (inactive)	0.44	7.73 (inactive)	1.66 (inactive)	2.12 (inactive)	1.02 (inactive)	0.287	1.52 (inactive)	1.03 (inactive)	2.69
CC(C)C[C@@H]1NC(=O)[C@@H]2C[C@H](C(=O)NCCCCCCNC(=O)CS)[C@H](c3cccc(OCCO)c3)N2C1=O	0.971	0.0734 (inactive)	-0.253 (inactive)	0.688 (inactive)	0.0025 (inactive)	1.22	0.159	1.15	1.18	2.38	-1.05 (inactive)	0.196	7.13 (inactive)	1.57 (inactive)	1.01 (inactive)	0.792 (inactive)	-0.485	1.56 (inactive)	0.427 (inactive)	-0.196
COc1ccc(C(O)C2C=CC3C(=O)N(C)C(=O)C3N2N(c2ccccc2)c2ccccc2)cc1 (stereo not given)	0.0865	0.522 (inactive)	0.219 (inactive)	0.629 (inactive)	0.517 (inactive)	1.35	0.105	0.153	0.368	-0.176	-1.3 (inactive)	0.363	2.07 (inactive)	1.14 (inactive)	0.509 (inactive)	0.974 (inactive)	-0.478	-0.685 (inactive)	-2.05 (inactive)	-0.77
CCCNC(=O)[C@@]1(Sc2ccc(C)cc2)CC(=O)N(Cc2ccccc2Cl)[C@@H]1c1ccc(CO)cc1I	-0.618	-1.23 (inactive)	0.0611 (inactive)	0.479 (inactive)	1.44 (inactive)	-0.255	0.216	-1.61	-1.42	-0.537	0.244 (inactive)	1.08	5.36 (inactive)	0.773 (inactive)	0.206 (inactive)	0.303 (inactive)	0.009	1.24 (inactive)	-1.41 (inactive)	1.87
COC(=O)[C@]1(Cc2ccccc2)N=C(c2ccc(OCCCO)cc2)O[C@@H]1c1ccccc1CN=[N+]=[N-]	0.239	-5.39 (inactive)	-1.19 (inactive)	2.31 (inactive)	-1.5 (inactive)	-0.304	0.233	-0.133	0.104	0.895	-1.03 (inactive)	0.25	27.2 (active)	24.7 (active)	0.765 (inactive)	4.7 (inactive)	0.614	-4.51 (inactive)	-1.36 (inactive)	-2.36
COc1ccc([Si](C)(C)[C@@H]2[C@@H](CC(=O)N3Cc4ccccc4C[C@H]3CO)O[C@]3(C(=O)N(Cc4ccc(N5CCOC5=O)cc4)c4ccccc43)[C@H]2C)cc1	-0.0088	-4.75 (inactive)	-0.081 (inactive)	0.949 (inactive)	-0.888 (inactive)	-0.0492	-0.128	0.438	0.702	1.96	0.378 (inactive)	-0.0868	8.18 (active)	1.59 (inactive)	0.374 (inactive)	0.892 (inactive)	0.982	0.393 (inactive)	1.15 (inactive)	1.88
CCCC=C(CCC)[C@@H](NC(=O)OCC(C)C)c1ccc(C(=O)OC)cc1	-0.0326	-1.07 (inactive)	0.3 (inactive)	-1.72 (inactive)	0.291 (inactive)	0.153	-0.154	0.841	0.104	0.23	-0.531 (inactive)	0.506	-1.17 (inactive)	-0.781 (inactive)	-1.07 (inactive)	-1.47 (inactive)	1.31	0.115 (inactive)	1.89 (inactive)	1.97
NC(=O)N1C(=O)C2C(C1=O)C1C=C(CCCO)C2C(c2ccc(CN3CCCC3)cc2)N1Cc1sc2ccccc2c1Cl (stereo not given)	-0.24	-3.46 (inactive)	0.386 (inactive)	-0.0602 (inactive)	-1.08 (inactive)	0.558	-0.268	-0.174	0.823	0.287	-0.711 (inactive)	-0.251	3.48 (inactive)	0.894 (inactive)	0.363 (inactive)	0.504 (inactive)	0.457	-0.101 (inactive)	0.353 (inactive)	0.198
COc1cc(CO)cc(I)c1O[C@H]1C=C(C(=O)NCCO)C[C@@H](NC2CCCCCC2)[C@@H]1O	0.29	-1.65 (inactive)	0.0741 (inactive)	5.46 (inactive)	0.0453 (inactive)	-0.0211	-0.0115	0.0076	0.243	1.3	0.818 (inactive)	0.0313	10.1 (active)	1.55 (inactive)	3.68 (inactive)	1.09 (inactive)	0.565	0.287 (inactive)	-0.789 (inactive)	-0.579
O=C1O[C@H](c2ccccc2)[C@H](c2ccccc2)N2[C@H]1[C@@H](C(=O)O)[C@]1(C(=O)Nc3ccc(C#CCCO)cc31)[C@H]2c1ccc(OCCO)cc1	0.48	-0.33 (inactive)	0.982 (inactive)	1.17 (inactive)	0.147 (inactive)	0.468	0.0082	0.865	1.08	0.314	0.761 (inactive)	0.154	4.88 (inactive)	0.927 (inactive)	0.232 (inactive)	0.138 (inactive)	0.112	1.43 (inactive)	1.21 (inactive)	0.51
C=C(/C(=C/C[C@@H](OC(C)=O)c1cccc(OCCO)c1)c1cnc2ccccc2c1)C(C)C	1	-1.69 (inactive)	-1.04 (inactive)	0.769 (inactive)	1.32 (inactive)	0.208	0.0013	1.83	1.29	2.05	0.509 (inactive)	0.0582	12.5 (active)	2.52 (inactive)	1.24 (inactive)	0.895 (inactive)	0.328	-1.71 (inactive)	-0.885 (inactive)	-1.73
CC(C)NC(=O)[C@@H]1c2ccccc2C(=O)N(Cc2ccc(OC(F)(F)F)cc2)[C@H]1c1ccc(CO)cc1	0.663	-1.54 (inactive)	-0.294 (inactive)	-0.0243 (inactive)	0.442 (inactive)	0.201	0.618	1.12	0.39	1.81	-0.376 (inactive)	1.24	2.18 (inactive)	-0.0655 (inactive)	2.65 (inactive)	0.179 (inactive)	-0.065	0.412 (inactive)	-0.27 (inactive)	1.87
